The list is not random: actives were taken first. Their share in the collection is about 5%.
SENP8 block-1 = SENP8 (human) protease inhibition. Q96LD8. recombinant SENP8, Nedd8 substrate fluorescence. inhibition, % at 20 µM. 360,000 compounds, 0.64% hits. AID 602440; in the data active means inhibition mostly above about 40%, no sharp cut-off; inactive means mostly below about 27%
Target sequence (Q96LD8 whole entry, looked up): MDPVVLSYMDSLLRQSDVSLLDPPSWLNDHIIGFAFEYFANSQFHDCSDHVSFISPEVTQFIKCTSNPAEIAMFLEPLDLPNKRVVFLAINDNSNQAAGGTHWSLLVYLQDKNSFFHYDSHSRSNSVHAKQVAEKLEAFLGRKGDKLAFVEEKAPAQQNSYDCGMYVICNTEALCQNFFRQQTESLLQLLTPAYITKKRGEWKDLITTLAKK
SENP6 inh = inhibitors of human SENP6 protease; Q9GZR1; Recombinant SENP6 catalytic domain, aminoluciferin luminescence; inhibition, % at 10 µM; 330,000 compounds, 1.8% hits;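 active means inhibition above about 50% at the single tested dose, limit read from the data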;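 further: plate controls were DMSO wells with enzyme for no effect and DMSO wells lacking enzyme for full effect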
EBI2 antag = antagonists of human EBI2 receptor; 360,000 compounds, 0.81% hits; EBI2 beta-arrestin recruitment, luminescence, 7a,25-OHC stimulated; inhibition, % at 5 µM; P32249; in the data active means inhibition above about 38%;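 further: enzyme fragment complementation signal reports receptor beta-arrestin coupling in cells; 0% = agonist plus DMSO wells and 100% = wells without agonist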
Target sequence (P32249 whole entry, looked up, the tested form may be a part): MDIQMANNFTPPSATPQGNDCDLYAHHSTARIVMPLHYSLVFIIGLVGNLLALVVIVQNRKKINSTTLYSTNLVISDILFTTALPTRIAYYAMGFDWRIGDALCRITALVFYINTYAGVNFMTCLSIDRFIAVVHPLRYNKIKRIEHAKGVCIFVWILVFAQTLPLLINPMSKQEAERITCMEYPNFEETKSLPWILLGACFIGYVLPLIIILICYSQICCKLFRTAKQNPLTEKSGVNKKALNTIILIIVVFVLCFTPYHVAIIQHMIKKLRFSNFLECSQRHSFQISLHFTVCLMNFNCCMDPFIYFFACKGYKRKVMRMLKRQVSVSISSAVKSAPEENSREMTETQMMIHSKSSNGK
AHR act = activates the human aryl hydrocarbon receptor; P35869; AHR-responsive luciferase reporter cells, luminescence; activation, % at 5 µM; 320,000 compounds, 2.5% hits; in the data active means activation above about 47%;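 further: 0% = vehicle wells and 100% = reference agonist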
SENP8 block-2 = inhibitors of human SENP8 protease. 330,000 compounds, 1.2% hits. purified SENP8, Z-RLRGG-aminoluciferin cleavage, luminescence. Q96LD8. inhibition, % at 10 µM; in the data active means inhibition above about 50%
SENP7 inh = inhibitors of human SENP7 protease. 330,000 compounds, 1.5% hits. AID 434973. recombinant SENP7, Z-RLRGG-aminoluciferin luminescence, 40 min. inhibition, % at 5 µM;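 active means inhibition above about 50% at the single test dose, limit read from the data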;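 further: plate controls were DMSO with enzyme for no effect and no enzyme buffer wells for full effect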
AHR act confirm = confirmation of human aryl hydrocarbon receptor activators; 2,300 compounds, 87% hits; activation, % at 9 µM; shares compounds with AHR act; human cells, AHR-responsive luciferase reporter, luminescence; AID 2845; in the data active means activation above about 49%;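 further: HepG2 hepatoma cells carrying a DRE-driven firefly luciferase reporter; 0% = vehicle wells and 100% = reference agonist wells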
PXR counter = counter-screen for AHR activators: human PXR activators. shares compounds with AHR act. cell-based PXR reporter, luciferase luminescence. activation, % at 11.6 µM. 2,300 compounds, 88% hits. AID 434939; in the data active means activation above about 11%;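 further: human hepatoma DPX-2 cells expressing full-length human PXR; 0% = DMSO and 100% = reference agonist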
Numbers without * were called inactive.

Screening CCN1CCN(C(=O)c2cc3ccc(OC)cc3[nH]2)CC1 returned SENP8 block-1 -1, SENP6 inh 9, EBI2 antag 24, AHR act -2, SENP8 block-2 -4 and SENP7 inh -1.
For CC(=O)c1cccc(-c2ccnc3c2CC(C(=O)Nc2ccc(Cl)c(C(F)(F)F)c2)O3)c1 (stereo unspecified) the results were SENP8 block-1 14 and EBI2 antag 1.
Screening CCc1nc2ccc(C(=O)NCCCN3CCCC3=O)cn2c1N(C)C(=O)COc1ccccc1 returned SENP8 block-1 -15 and EBI2 antag 4.
For COc1ccccc1NC(=O)c1ccc(-n2ccnc2)c([N+](=O)[O-])c1 the results were SENP8 block-1 7, SENP6 inh -15, EBI2 antag -12, AHR act 95*, SENP8 block-2 -6, SENP7 inh -7, AHR act confirm 104* and PXR counter 20*.
Screening CC(Oc1ccc2ccccc2c1)C(=O)NNC(=O)Nc1ccccc1 (stereo unspecified) returned SENP8 block-1 12, SENP6 inh -5, EBI2 antag -6, SENP8 block-2 -6 and SENP7 inh -10.
For Cc1cc(N)ccc1N=Nc1c(C)n(C)n(-c2ccccc2)c1=O the results were SENP8 block-1 25, SENP6 inh -8, EBI2 antag -7, AHR act 87*, SENP8 block-2 -7, SENP7 inh -2, AHR act confirm 119* and PXR counter 25*.
Screening COc1ccccc1C(=O)Nc1cccc(NC(C)=O)c1 returned SENP8 block-1 11, SENP6 inh -12, EBI2 antag -9, AHR act 13, SENP8 block-2 3 and SENP7 inh -4.
For Cc1cccc(NC(=S)N/N=C/c2c[nH]c3ccccc23)c1 the results were SENP8 block-1 -191, SENP6 inh -17, EBI2 antag -12, AHR act 135*, SENP8 block-2 -1, SENP7 inh 2, AHR act confirm 87* and PXR counter 19*.
Screening Cc1cccc(Nc2nc(N)nc(CSc3nccc(C)n3)n2)c1 returned SENP8 block-1 0, SENP6 inh 6, EBI2 antag 2, AHR act 103*, SENP8 block-2 -5, SENP7 inh -4, AHR act confirm 103* and PXR counter 119*.
Screening COc1cc2c(cc1OC)C(c1ccccc1F)NCC2 (stereo unspecified) returned SENP8 block-1 13, SENP6 inh 6, EBI2 antag -5, AHR act 0, SENP8 block-2 7 and SENP7 inh -2.
`N#Cc1ccc(C23OCCN2CCn2c3c3ccccc3[n+]2[O-])cc1` (stereo unspecified) gave SENP8 block-1 -41, SENP6 inh -7, EBI2 antag -14, AHR act 112*, SENP8 block-2 0, SENP7 inh 9, AHR act confirm 122* and PXR counter 46*.
`CCn1c(=O)cc(OCC(=O)NCc2ccc(C)o2)c2ccccc21` gave SENP8 block-1 4, SENP6 inh 5, EBI2 antag -4, AHR act 96*, SENP8 block-2 -4, SENP7 inh 2, AHR act confirm 46 and PXR counter 25*.
`CC(=O)Nc1ccc(C(=O)N2CCCc3ccccc32)cc1` gave SENP8 block-1 7, SENP6 inh -12, EBI2 antag -9, AHR act -2, SENP8 block-2 14 and SENP7 inh 1.
C/C(=N\NC(=O)c1ccccc1O)c1ccc(Br)s1 was read as SENP8 block-1 -43, SENP6 inh 2, EBI2 antag -5, AHR act 18, SENP8 block-2 -5 and SENP7 inh 3.
`COc1c2occc2c(OC)c2c(=O)cc(C(F)(F)F)oc12` gave SENP8 block-1 15, SENP6 inh 1, EBI2 antag -16, AHR act 84*, SENP8 block-2 -2, SENP7 inh -3, AHR act confirm 86* and PXR counter 22*.
For O=C1Nc2ccccc2/C1=C/c1ccccc1F the results were SENP8 block-1 28, SENP6 inh -18, EBI2 antag -6, AHR act 94*, SENP8 block-2 -13, SENP7 inh 0, AHR act confirm 93* and PXR counter 17*.
For Cc1csc(NC(=O)c2oc3ccccc3c2C)n1 the results were SENP8 block-1 -74, SENP6 inh 42, EBI2 antag 1, AHR act 83*, SENP8 block-2 17, SENP7 inh 46, AHR act confirm 136* and PXR counter 27*.
Screening COc1ccc(/C=C2/SC(=O)N(CCC(=O)Nc3ccccc3)C2=O)cc1OC returned SENP8 block-1 -86, SENP6 inh 12, EBI2 antag -1, AHR act 1, SENP8 block-2 7 and SENP7 inh 2.
Screening N#C/C(=C1/CCCCCN1)c1nc2ccccc2s1 returned SENP8 block-1 5, SENP6 inh -17, EBI2 antag 1, AHR act 87*, SENP8 block-2 5, SENP7 inh 9, AHR act confirm 122* and PXR counter 56*.
For Cc1ccc(C)c(S(=O)(=O)N2CCN(Cc3cc4c(cc3O)OCO4)CC2)c1 the results were SENP8 block-1 11, SENP6 inh -12, EBI2 antag 5, AHR act 4, SENP8 block-2 6 and SENP7 inh 2.
Cc1ccc(NC(=O)CN(C)C(=O)Cc2c(Cl)cccc2Cl)cc1 was read as SENP8 block-1 0, SENP6 inh 5, EBI2 antag 5, AHR act 5, SENP8 block-2 -2 and SENP7 inh 1.
For CCn1cc(Br)c(C(=O)Nc2ccccc2C(=O)OC)n1 the results were SENP8 block-1 -16, SENP6 inh 2, EBI2 antag 5, AHR act 23, SENP8 block-2 8 and SENP7 inh -1.
Screening CN(C)c1ccc(NC(=O)/C=C/c2c(Cl)cccc2Cl)cc1 returned SENP8 block-1 28, SENP6 inh 12, EBI2 antag 19, AHR act 100*, SENP8 block-2 -4, SENP7 inh 2, AHR act confirm 147* and PXR counter 87*.
COc1cc2c(NCCCCCO)ncnc2c(OC)c1OC was read as SENP8 block-1 -53 and EBI2 antag -8.
For Clc1ccc(Nc2nc3ccccc3n3nnnc23)cc1 the results were SENP8 block-1 -56, SENP6 inh 0, EBI2 antag 24, AHR act 81*, SENP8 block-2 2, SENP7 inh 11, AHR act confirm 104* and PXR counter 50*.

Screening data: PubChem BioAssay, several laboratories
